Compound activity from PubChem BioAssay.
VP16 counter: Gal4-VP16 reporter inhibition counter-screen | Potency, µM (doses to about 53.6 µM), without a hit: top-dose activity, negative = inhibition, hits mostly inhibitors | Drosophila S2 Gal4-VP16 UAS-luciferase, luminescence, 20 h | 310,000 compounds, 3.5% hits | AID 2546;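 note: Gal4-VP16 expression switched on by copper sulfate through the metallothionein promoter; nearly all actives have a fitted effect of over 50% in size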
ELG1 DNA repair: inhibitors of ELG1-dependent DNA repair in HEK293T cells; HEK293T ELG1-luciferase reporter, luminescence, 16 h; DNA damage induced by 5-fluorouridine; Potency, µM (titrated, usually from 46.1 µM), without a hit: at the highest dose activity change, negative = inhibition, actives largely listed as inhibitors; 330,000 compounds, 2.3% hits; AID 504467; note: nearly all actives have a fitted effect of over 55% in size
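HEK293T cells expressing luciferase-tagged ELG1 (2,000/well) received 5-Fluorouridine plus compound or DMSO for 16 hr at 37 °C. Luciferase was read by ONE-Glo luminescence after 30 min at room temperature.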
DT40 TDP1 no CPT: qHTS for Inhibitors of human tyrosyl-DNA phosphodiesterase 1 (TDP1): qHTS in cells in absence of CPT; DT40 Tdp1-/- hTDP1 cells, no CPT, ATP luminescence, 48 h; Potency, µM (highest dose often 46.2 µM), inactives show at the top dose activity change, negative = growth inhibition, usual class: inhibitors; 420,000 compounds, 15% hits; AID 686978, 2013; note: nearly all actives have a fitted effect of over 55% in size
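Seeded 400 DT40-hTDP1 cells/well (vehicle DMSO, no 20 nM CPT); pinned compounds; ≥48 hr at 37 °C; CellTiter-Glo luminescence as viability measure.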
DT40 TDP1 CPT: DT40-hTDP1 cell growth loss with CPT; chicken DT40 Tdp1-/-;hTDP1 cells + 20 nM CPT, ATP luminescence, 48 h; Potency, µM (series often up to 46.2 µM), for the others: top-dose activity change, negative = growth inhibition, usual class: inhibitors; 420,000 compounds, 12% hits; AID 686979; note: nearly all actives have a fitted effect of over 55% in size
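Chicken DT40 Tdp1-/- cells complemented with human TDP1, 400 cells/well, exposed to compounds plus 20 nM camptothecin for at least 48 h at 37 C; viability read as ATP content by CellTiter-Glo luminescence.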
RORgamma inh: blocks mouse ROR gamma transcriptional activity; P51450; Drosophila S2 Gal4-RORgamma UAS-luciferase reporter, 20 h; Potency, µM (series often up to 53.6 µM), inactives show at the highest dose activity change, negative = inhibition, most hits filed as inhibitors; 310,000 compounds, 5.4% hits; note: nearly all actives have a fitted effect of over 60% in size
Target sequence (P51450 whole entry, looked up, the tested form may be a part): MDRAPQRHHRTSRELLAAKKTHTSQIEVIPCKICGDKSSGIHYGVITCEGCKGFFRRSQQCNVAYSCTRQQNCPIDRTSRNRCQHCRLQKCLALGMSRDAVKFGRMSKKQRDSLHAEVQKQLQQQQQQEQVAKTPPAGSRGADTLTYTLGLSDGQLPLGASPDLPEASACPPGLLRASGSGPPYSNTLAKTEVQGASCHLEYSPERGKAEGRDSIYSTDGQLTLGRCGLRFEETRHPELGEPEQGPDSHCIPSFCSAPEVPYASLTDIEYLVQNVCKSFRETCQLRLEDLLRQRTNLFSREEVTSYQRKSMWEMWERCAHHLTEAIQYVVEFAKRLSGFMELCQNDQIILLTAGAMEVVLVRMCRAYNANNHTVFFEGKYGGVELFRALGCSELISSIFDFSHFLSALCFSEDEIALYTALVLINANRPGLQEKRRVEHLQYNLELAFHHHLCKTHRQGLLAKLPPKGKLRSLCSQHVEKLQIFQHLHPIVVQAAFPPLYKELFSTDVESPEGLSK
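Using a luciferase readout, inhibitors were identified by reduced reporter activity in Drosophila cells coexpressing a copper-inducible Gal4–ROR gamma fusion and UAS-driven Photinus luciferase, incubated 20 hr after 700 uM copper sulfate.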
12-LOX inh: inhibitors of human 12S-lipoxygenase ALOX12. P18054. purified 12hLO, xylenol orange hydroperoxide absorbance. Potency, µM (highest dose often 108 µM), without a hit: at the highest dose activity change, negative = inhibition, hits mostly inhibitors. 580,000 compounds, 1.1% hits
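Hydroperoxide product was detected by ferrous iron/xylenol orange as the 573 to 405 nm absorbance ratio. Arachidonic acid at 40 uM (final) was turned over for 30 min at room temperature by 150 nM human 12hLO, pH 7.0 Hepes buffer, after 15 min compound preincubation.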
* marks the source's active call; other numbers are inactive results; ? = inconclusive; · = not tested or not shown; [ ] = remark or other dose. This is a sample that favours compounds with a hit; in the whole collection about 15% have one here. Calls come from the whole dose curve; as a rule, active = well fitted curve in the direction sought with a large enough effect; inconclusive = small, poorly fitted or top-dose-only effect, or another doubt; inactive = no such curve, though single readings can be large; an effect the other way counts as inactive or inconclusive. % is set by controls: 0 for no effect and ±100 for the full control effect; potency is the fitted concentration of half-maximal effect.

SMILES	VP16 counter	ELG1 DNA repair	DT40 TDP1 no CPT	DT40 TDP1 CPT	RORgamma inh	12-LOX inh
C=CCN1C(=O)c2ccccc2NC1c1ccc(Br)s1 (centres undefined)	-5%	-8%	?	-23%	0%	0%
Cc1ccc(NC(=O)c2ccc(=O)[nH]n2)cc1C	18%	?	-6%	-19%	26%	-23%
CCOC(=O)C(NC(=O)c1ccccc1)C(=O)OCC	·	·	·	·	·	-7%
O=S(=O)(c1ccccc1)N1CCC2(CCN(c3ccncc3)CC2)CC1	-11%	·	13µM*	12µM*	-6%	-5%[57.4 µM]
O=C(Nc1nc2cc3c(cc2s1)OCCCO3)c1cccc(Cl)c1Cl	·	·	·	·	·	-3%
C=CCNC(=O)N[C@H]1[C@H](O)[C@@H](N2CCCC2)[C@@H]2OC[C@H]1O2	·	·	·	·	·	0%[176 µM]
COc1ccc2cc(C3CC(c4cccs4)=NN3S(C)(=O)=O)c(Cl)nc2c1 (centres undefined)	-4%	?	?	16µM*	?	-8%
CCC(C)NCCOCCOc1ccc(Br)cc1 (centres undefined)	-8%[10 µM]	-1%	23µM*	?	-3%	-33%
Cc1ccccc1OCc1nc(-c2ccc(NC(=O)c3ccc4c(c3)OCO4)cc2)no1	?	?	23µM*	?	?	65%
O=C1NC2(Cc3ccccc31)CN(CC1CCOCC1)C2	·	·	·	·	·	4%[12.5 µM]
CCCc1ccc(-c2ccc(C3CCC(CC)CC3)cc2)nc1 (centres undefined)	·	·	·	·	·	2%
Cc1ccc(NC(=O)CN2C(=O)N/C(=C/c3ccc(C)s3)C2=O)cc1	-3%	?	5%	3%	?	?
CCOc1ccccc1C(=O)N1CCc2cc(OC)c(OC)cc2C1COc1ccc2c(C)cc(=O)oc2c1 (centres undefined)	·	·	9.2µM*	?	·	0%
C[C@H](O)CNC(=O)c1[nH]cnc1C(=O)Nc1ccc(CNC(=O)OC(C)(C)C)cc1	·	·	?	?	·	41%
CC(C)c1ccc(/C=N/NC(=O)c2nnn(-c3nonc3N)c2CSC2=NCCS2)cc1	?	?	21µM*	?	16µM*	0%
O=[N+]([O-])c1ccc(C(=S)N2CCN(c3ccc(F)cc3)CC2)cc1	-4%	-6%	?	?	11%	50µM*
CC(C)C1C(=O)Nc2ccc(S(=O)(=O)NCc3ccc(Cl)cc3)cc21 (centres undefined)	·	·	16µM*	23µM*	·	?
COc1ccc(CCNC(=O)c2ccccc2N(C)S(=O)(=O)c2ccccc2)cc1	1%	-20%	-20%	-11%	10%	1%
CC(C)C(=O)Nc1ccc(Cl)c(Cl)c1	·	·	·	·	·	11%
Cc1ccc(N2Cc3c(ncnc3N3CCC(O)CC3)CN(C)C2=O)cc1	·	·	·	·	·	-15%
CC(C)CC(NC(N)=O)C(=O)O (centres undefined)	·	·	·	·	·	1%
Cc1[nH]c2ccc(C(=O)N3CCCC3)cc2c1C	-11%	?	-1%	20%	0%	-9%
CC(=O)c1cccc(Nc2nc(-c3ccccc3)cs2)c1	-6%	?	?	?	17%	-25%
Cc1onc(-c2c(Cl)cccc2Cl)c1C(=O)OCC(=O)c1ccccc1	-1%	1%	?	?	-15%	1%
CCOC(=O)[C@]12CCCC=C1N(Cc1ccccc1)C(=O)[C@H](CC(=O)NCC13CC4CC(CC(C4)C1)C3)C2	·	·	?	?	·	-24%
SMILES	VP16 counter	ELG1 DNA repair	DT40 TDP1 no CPT	DT40 TDP1 CPT	RORgamma inh	12-LOX inh
COc1cccc(-c2nc(CS(=O)(=O)CC(=O)NCc3ccccc3OC)c(C)o2)c1	-10%	1%	18µM*	?	?	26%
Cc1ccc(-n2ncc3c(=O)n(CC(=O)NCc4ccco4)cnc32)cc1	-2%	-7%	23µM*	?	8%	-16%
O=C(Nc1ccc2c(c1)OCCO2)c1ccc(Cl)cc1	-22%	?	21µM*	?	-14%	9%
Clc1ccc(N=C2SCC3CCCCN23)cc1 (centres undefined)	-1%	?	-26%	-20%	24%	-9%
Cc1ccc(C(=O)/C=C/NNC(=O)c2ccccc2O)cc1	?	13%	?	16µM*	?	?
Cc1nc(Nc2ccc(Cl)c(Cl)c2)sc1C(=O)Nc1ccccc1	?	?	15µM*	6.5µM*	?	?
O=C(Nc1cc(Br)ccc1O)c1cc(-c2ccco2)on1	5%	?	?	-2%	-6%	28µM*
O=C(O)CSCC(=O)Nc1ccc(C2CCCCC2)cc1	3.2µM*	·	-5%	1%	2.2µM*	30%
CCCCCc1c(C)nc(Nc2nc(C)c3cc(OCC)ccc3n2)[nH]c1=O	·	·	·	·	·	3%
CCOC(=O)C1=NN(C(=O)c2ccc(C)cc2)C(O)(c2ccc(Cl)cc2)C1 (centres undefined)	?	10%	-7%	-6%	?	-2%
COc1ccc(CN2CCOC[C@H]2c2ncc(-c3ccc(OC)cc3)[nH]2)cc1	·	·	·	·	·	1%[176 µM]
CC1CCCCC1NC(=O)/C=C/c1cccs1 (centres undefined)	·	·	·	·	·	16%
Cc1ccc(-c2cc(-c3ccc(C)cc3O)[nH]n2)cc1	7.1µM*	?	?	5%	4µM*	9%
CC(C)(C)c1ccc(C(=O)NC(Nc2ccc(Br)cc2)C(Cl)(Cl)Cl)cc1 (centres undefined)	·	·	·	·	·	28%
Cc1ccnc2ccccc12	·	·	-2%	2%	·	·
CCCCCOc1ccc(/C=N/NC(=O)c2nnn(-c3nonc3N)c2CN2CCCCCC2)cc1	·	·	-16%	2%	·	1%
O=C1CCCCCN1Sc1ccccc1	?	-13%	5.2µM*	5.8µM*	?	16µM*
CSC(SC)=C(C#N)C(=O)c1ccccc1	11µM*	-16%	2.6µM*	2.1µM*	-74%	0%
CC(C)(C)OC(=O)NCCCC[C@H](NC(=O)c1nc[nH]c1C(=O)N1CCN(C(=O)OC(C)(C)C)CC1)C(=O)OC(C)(C)C	8%	-12%	23µM*	?	?	-1%
COc1ccccc1-n1cc(-c2ccc(Br)cc2)[nH]c1=S	10µM*	1%	13µM*	16µM*	4.5µM*	?
